Shown are actives, neighbours in structure and some others; about 2.9% of the full set was active somewhere.
proKLK7 act – proKLK7 zymogen activators, primary screen, biochemical, fluorescence intensity. actives 0.9% (n = 370,000). AID 652039, 2013. Kallikrein-7 (Homo sapiens), P49862. purified proKLK7, EDANS-DABCYL substrate fluorescence; 100% is mature enzyme control, 0% vehicle. activation, % at 7 µM;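 active means activation above the mean of all tested compounds plus 3 SD, computed per campaign excluding outliers beyond control limits, cut at about 13% in these data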
Target sequence (P49862 whole entry, looked up): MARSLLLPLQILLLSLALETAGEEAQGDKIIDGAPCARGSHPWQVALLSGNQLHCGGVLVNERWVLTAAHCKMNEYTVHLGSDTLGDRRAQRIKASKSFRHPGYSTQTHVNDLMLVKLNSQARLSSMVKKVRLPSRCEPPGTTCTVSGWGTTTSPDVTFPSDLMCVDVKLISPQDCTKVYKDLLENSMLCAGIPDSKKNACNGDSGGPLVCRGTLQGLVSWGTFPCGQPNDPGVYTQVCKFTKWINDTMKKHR
GAA850 FXN act – FXN promoter activators, primary screen, cell-based, luciferase luminescence, HEK293 lucGAA850. HEK293 lucGAA850 FXN promoter luciferase reporter, 24 h; percent of 10 µM SAHA response. activation, % at 6 µM. actives 0.56% (n = 360,000);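 active means activation above the average of all compounds screened plus 3 SD, cutoff fixed separately per campaign, cut at about 7.5% in these data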
FAS TE block – FAS thioesterase domain inhibitors, primary screen, biochemical, fluorescence intensity, uHTS | Fatty acid synthase (Homo sapiens), P49327 | actives 0.67% (n = 360,000) | recombinant FAS-TE, OMFH fluorogenic substrate, fluorescence endpoint | inhibition, % at 15 µM;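 active means compounds whose normalised, plate-corrected inhibition of enzyme fluorescence in the single-dose primary screen is 50% or more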
SMARCA2 act – SMARCA2 (BRM) function activators, primary screen, cell-based, luminescence, high throughput; MG213 cells, MMTV-luciferase reporter, dexamethasone, overnight; activation, % at 9.1 µM; actives 1% (n = 370,000); AID 652017, 2013; in the data active means activation above about 7.8%
Numbers stand for hits; – = inactive; · = no result shown.

SMILES	proKLK7 act	GAA850 FXN act	FAS TE block	SMARCA2 act
O=C(Nc1ccc(Oc2ccc3c(c2)C(=O)N(c2ccc(O)cc2)C3=O)cc1)c1cccs1	–	–	–	–
Cc1ccc(-c2cc(C(=O)N3CCOCC3)c3ccccc3n2)o1	112	–	–	–
COC(=O)CN1C(=O)S/C(=C/c2cc(C)n(C)c2C)C1=O	–	8.8	–	–
c1ccc(COc2ccc(OCCN3CCCC3)cc2)cc1	–	–	–	–
CN(C)c1cccc(C(=O)n2cc(C(=O)c3cc(F)ccc3O)cn2)c1	–	–	–	7.8
CC(=O)c1cccc(S(=O)(=O)Nc2cccc(S(=O)(=O)NC3=NCCC3)c2)c1	–	–	–	10
COc1ccc(NC(=O)C/C(C)=N/NC(=O)C(=O)NC(C)C)c(OC)c1	–	–	–	7.9
Cc1ccc(-n2nc(C(=O)O)c(O)cc2=O)cc1	–	–	–	–
COc1ccc(Cn2nnnc2C(c2cccs2)N2CCCCCC2)cc1 (stereo unspecified)	–	–	–	–
O=C(Nc1cccnc1)c1ccc([N+](=O)[O-])o1	–	–	–	7.8
COC(=O)c1cnc2ccccc2n1	–	–	–	7.8
COc1ccc(NC(=O)c2ccc(NC(=O)c3cccs3)cc2)cc1	–	–	–	–
O=C(CSc1cccc2cccnc12)OCC(=O)c1ccc(Br)cc1	–	–	–	–
O=S(=O)(O)c1cccc2c(N=Nc3ccc(O)c4ncccc34)cccc12	·	–	75.0	·
CCOC(=O)Cc1nnc(NC(=O)C2CCCCC2)s1	–	–	–	–
O=c1nccc(N/N=C/c2cccc(O)c2)[nH]1	–	–	–	–
CCOC(=O)c1cc2c(=O)n3ccccc3nc2n(Cc2ccco2)c1=NC(=O)c1ccc(OC)cc1OC	17	–	–	–
O=C(c1ccc(-c2ccccc2Cl)o1)N1CCC1	–	–	–	–
O=[N+]([O-])c1ccc(NN=Cc2ccco2)nc1	–	–	–	–
Cc1cc(=O)oc2c3c(cc(OCC(=O)NCc4ccccc4)c12)OC(C)(C)CC3	–	–	–	–
Cc1ccc(C(C(=O)NC2CCCC2)N(C(=O)Cc2cccs2)c2ccc3c(c2)OCCO3)cc1 (stereo unspecified)	–	–	61	–
CC[C@@]12C(=O)N(c3cccc(F)c3)C(=O)N1[C@H](c1cccc(C)c1)[C@@H]1C(=O)N(Cc3ccccc3)C(=O)[C@@H]12	–	–	–	–
CC(=O)NCCc1cnc[nH]1	–	10.2	–	–
O=C(Nc1cccc(NC(=O)c2cc([N+](=O)[O-])ccc2Cl)n1)c1cc([N+](=O)[O-])ccc1Cl	·	–	56.6	·
COc1cccc(C(=O)O/N=C(\N)c2ccncc2)c1	–	–	–	7.8
SMILES	proKLK7 act	GAA850 FXN act	FAS TE block	SMARCA2 act
CCc1c2c(nc3ccc(OC(=O)N4CCC(N5CCCCC5)CC4)cc13)-c1cc3c(c(=O)n1C2)COC(=O)[C@]3(O)CC	63	–	–	–
Nc1ccc(C#Cc2ccc3c(=O)c4ccccc4oc3c2)cc1	–	–	–	–
Cc1noc(C)c1C(=O)Nc1sccc1C(N)=O	–	–	–	7.9
Cc1ccc2cc(/C=N/Nc3nc4ccccc4[nH]3)c(Cl)nc2c1	–	–	–	7.8
CCOC(=O)[C@@H]1[C@H]2COc3ccc(Br)cc3[C@@H]2N2C(=O)N(c3ccc(Br)cc3)C(=O)[C@]12C	–	–	72	–
O=C1C(Cl)=C(N2CCCCC2)C(=O)C(Cl)=C1c1cnc(N2CCCCC2)s1	·	–	78	·
Cc1c(Cl)c([N+](=O)[O-])nn1CC(=O)N1CCc2ccccc2C1	–	–	50.6	–
N#Cc1ccc(Nc2nc(-c3ccc(O)cc3O)cs2)cc1C(F)(F)F	·	–	60.7	·
CS(=O)(=O)Nc1ccc(-c2ccc3nccn3c2)cc1	–	–	–	–
Cc1cccc(-n2ncc3c(NCCCO)ncnc32)c1	–	–	–	7.9
COC(=O)/C=C/c1ccc(-n2cncn2)cc1	–	–	–	7.8
Clc1cccc(Cl)c1Cn1ccc(C2CC2)n1	–	–	–	7.9
Cc1cc(=O)n2[nH]c(-c3ccc(Cl)cc3)cc2n1	–	–	–	7.8
C[C@H](CO)N1C[C@H](C)[C@@H](CN(C)C(=O)Nc2ccc(C(F)(F)F)cc2)Oc2c(NC(=O)Nc3ccc(C(F)(F)F)cc3)cccc2C1=O	–	–	79.2	–
CCc1cc2c(-c3ccccc3)cc(=O)oc2cc1OC(C)C(=O)O (stereo unspecified)	–	–	–	–
COc1ccc(NC(=O)c2ccc(NCC3CCCO3)c([N+](=O)[O-])c2)cc1 (stereo unspecified)	–	–	–	–
C=C1C(=O)O[C@H]2[C@H]1[C@@H](O)CC(=C)[C@@H]1CC(=O)[C@@H](C)[C@H]21	·	9.3	–	·
O=C(COC(=O)C1(c2ccccc2F)CCCC1)N1CCOCC1	–	–	–	–
Cc1ccc(NC(=O)CCCc2nc3ccccc3c(=O)[nH]2)c(Cl)c1	–	–	–	–
O=c1c2ccccc2sc2ccc(NCCCN3CCOCC3)cc12	–	–	–	–
Cc1ccc2nc(-c3ccc(NC(=O)CN4C(=O)c5ccccc5C4=O)cc3)sc2c1	–	–	–	16
O=C(NC(c1ccccc1)c1ccc2ccccc2n1)C1CCN(CCOc2ccc(Cl)cc2)CC1 (stereo unspecified)	–	–	–	–
O=C(CCCN1C(=O)/C(=C/c2cccs2)SC1=S)Nc1ccccc1O	–	–	–	–
O=C(Nc1ccccc1)C(=O)Nc1ccccn1	–	–	–	8.0
C[C@]12c3[nH]c4ccc(Cl)cc4c3CCN1C(=O)[C@@H](CC(=O)NCCc1ccccn1)C[C@@H]2C(=O)N1CCOCC1	–	–	–	–
SMILES	proKLK7 act	GAA850 FXN act	FAS TE block	SMARCA2 act
COc1ccc(CNC(=O)C[C@H]2C[C@H](C(=O)N3CCCCC3)[C@@]3(C)c4[nH]c5cc(-c6ccco6)ccc5c4CCN3C2=O)cc1OC	67.9	–	–	–
Cc1[nH]n(-c2ccc([N+](=O)[O-])cc2)c(=O)c1C=NCC1CCCO1 (stereo unspecified)	–	–	–	–
CC(C)N(C(=O)[C@H]1C[C@H](CC(=O)NCc2ccco2)C(=O)N2CCc3c([nH]c4cc(-c5ccco5)ccc34)[C@]12C)C(C)C	34.6	–	–	–
c1cc(-c2ccsc2)n2ccnc2c1	–	–	–	–
COC(=O)c1cc2sccc2n1Cc1nc(-c2cccc(Cl)c2)oc1C	–	–	–	–
CCOC(=O)c1ccc(-n2c(CN3CCN(CC)CC3)nc3ccc([N+](=O)[O-])cc3c2=O)cc1	–	–	–	7.9

High-throughput results from PubChem BioAssay.
